From PubChem BioAssay AID1018 (Sanford-Burnham Center for Chemical Genomics, 2008) come the findings set out here.

Hit rate of the full screen: of about 200,000 compounds, about 15 (0.007%) were called active. Many of the other results were omitted from the sample, so actives are more common in it than they were. A number with no mark means an inactive call. Cut-off read from the data, not from the text of the source: active = displacement above about 50%; inactive = the rest.

The assay deals with E3 ubiquitin-protein ligase XIAP (Homo sapiens) (UniProt P98170). The experiment in a line: small molecules displacing peptide from XIAP – biochemical, IAP family, fluorescence polarization (AID 1018). The conditions noted are these: XIAP BIR domain, at 20 µM, stronger effect = higher value. (In general: Fluorescence polarisation rises when a labelled molecule tumbles more slowly, as on binding a larger partner.)
Sequence of E3 ubiquitin-protein ligase XIAP (Homo sapiens) (P98170 whole entry, looked up, the tested form may be a part): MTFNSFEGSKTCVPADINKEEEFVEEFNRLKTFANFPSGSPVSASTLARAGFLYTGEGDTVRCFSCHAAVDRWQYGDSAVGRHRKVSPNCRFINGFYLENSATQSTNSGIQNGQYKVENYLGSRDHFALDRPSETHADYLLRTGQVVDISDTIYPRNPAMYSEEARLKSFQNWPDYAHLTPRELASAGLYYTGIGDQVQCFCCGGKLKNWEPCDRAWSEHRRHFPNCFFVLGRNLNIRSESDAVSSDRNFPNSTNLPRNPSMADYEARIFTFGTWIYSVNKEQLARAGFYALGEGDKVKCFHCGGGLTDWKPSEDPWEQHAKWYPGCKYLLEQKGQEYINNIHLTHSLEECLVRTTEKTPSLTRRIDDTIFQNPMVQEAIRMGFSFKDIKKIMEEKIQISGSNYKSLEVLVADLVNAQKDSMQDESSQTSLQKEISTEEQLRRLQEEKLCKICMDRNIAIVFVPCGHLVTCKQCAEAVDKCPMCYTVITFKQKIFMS
For the molecule `CN1C(=O)N(C)C(=O)C2(Cc3cc(N)ccc3N3CCN(c4ccccc4F)CC32)C1=O` (stereo not given), the displacement is 55.4% (active).

In the case of `CCCCCSc1cc(OC)c(CCN(C)C)cc1OC`, the displacement is -2.2%.

As for `CN1C(=O)N(C)C(=O)C2(Cc3ccccc3N3CCOCC32)C1=O` (stereo not given), the displacement is -5.1%.

Turning to `Cc1ccc(-c2nc3ccccc3c(=O)n2-c2ccccn2)cc1`, the displacement is -3%.

As to `CN1C(=O)NC(=O)[C@]2(Cc3ccccc3N3CCN(c4ccccc4)CC32)C1=O` (stereo not given in full), the displacement was -2.4%.
